# From PubChem BioAssay (Tox21)
# Unmarked numbers belong to inactive results. Results filed as inconclusive are left out. Entries that show only a call come without a potency. Active and inactive are the calls of the source. Unless noted, calls follow the shape of the dose curve; as a rule, active = well fitted curve in the direction sought with a large enough effect in the repeat runs; inconclusive = weak or mixed curves; inactive = no such curve, though single readings can be large; an effect the other way counts as inactive or inconclusive.
# Legend:
# [1] = qHTS assay to identify small molecule antagonists of the glucocorticoid receptor (GR) signaling pathway - cell viability counter screen (AID 720693); also: nearly all actives have a fitted effect of over 55% in size
# [2] = qHTS assay for identifying genotoxic compounds that show differential cytotoxicity against isogenic chicken DT40 cell lines with known DNA damage response pathways - wild type cell line (AID 743012); also: nearly all actives have a fitted effect of over 60% in size; also: potency is read from the fitted curve at half-maximal effect
# In short: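 First, wild type DT40 cells were plated at 300 per well and equilibrated about 0.5 h at 37 C/5% CO2. Next, compounds in DMSO were added and exposure lasted 40 h. Finally, CellTiter-Glo was added for 30 min at room temperature and luminescence recorded.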
# [3] = qHTS assay for identifying genotoxic compounds that show differential cytotoxicity against isogenic chicken DT40 cell lines with known DNA damage response pathways - Rev3 mutant cell line (AID 743014); also: nearly all actives have a fitted effect of over 55% in size; also: potency is read from the fitted curve at half-maximal effect
# [4] = qHTS assay to identify small molecule antagonists of the androgen receptor (AR) signaling pathway - cell viability counter screen (AID 743033; also: nearly all actives have a fitted effect of over 45% in size)
# [5] = qHTS assay to identify small molecule antagonists of the androgen receptor (AR) signaling pathway using the MDA cell line - cell viability counter screen (AID 743041; also: nearly all actives have a fitted effect of over 45% in size)
# In short: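 Viability counter screen run alongside the AR antagonist reporter: cells seeded 5 h before compound, R1881 added, 16 h incubation at 37C without CO2, fluorescent CellTiter-Fluor signal quantified.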
# [6] = qHTS assay to identify small molecule antagonists of the thyroid receptor (TR) signaling pathway - cell viability counter screen (AID 743064); also: nearly all actives have a fitted effect of over 50% in size
# In short: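 GH3.TRE-Luc cells, 4 h pre-plating; cpd + T3 1 nM final; 37 °C 23.5 h; CellTiter-Fluor 30 min; fluorescence read.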
# [7] = qHTS assay to identify small molecule antagonists of the thyroid receptor (TR) signaling pathway (AID 743065); also: nearly all actives have a fitted effect of over 55% in size; also: potency is read from the fitted curve at half-maximal effect; as to activity, negative = inhibition: series mostly up to about 70 µM
# In short: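 GH3.TRE-Luc rat pituitary cells carrying two TR response elements driving luciferase were plated for 4 h, given compound plus 1 nM T3 (final), and incubated 23.5 h at 37 C. ONE-Glo luminescence measured reporter inhibition; CellTiter-Fluor fluorescence tracked cytotoxicity.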
# [8] = system: thyroid hormone receptor (rat, GH3 cells); experiment: qHTS assay to identify small molecule agonists of the thyroid receptor (TR) signaling pathway (AID 743066; calls by dose curve)
# [9] = qHTS assay to identify small molecule antagonists of the estrogen receptor alpha (ER-alpha) signaling pathway - cell viability counter screen (AID 743074; calls by dose curve;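 also: HEK293 cells carrying ER-alpha-UAS-bla reporter stimulated with 17beta-estradiol; nearly all actives have a fitted effect of over 45% in size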)
# [10] = qHTS assay to identify small molecule antagonists of the estrogen receptor alpha (ER-alpha) signaling pathway using the BG1 cell line - cell viability counter screen (AID 743081);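 also: compound given together with 17beta-estradiol as the ER stimulus; series mostly up to about 70 µM; nearly all actives have a fitted effect of over 45% in size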
# Aromatase (Homo sapiens) = Aromatase (Homo sapiens) (UniProt P11511); experiment: qHTS assay to identify aromatase inhibitors (AID 743083); also: series mostly up to about 70 µM; nearly all actives have a fitted effect of over 55% in size
# Sequence of Aromatase (Homo sapiens) (P11511 whole entry, looked up): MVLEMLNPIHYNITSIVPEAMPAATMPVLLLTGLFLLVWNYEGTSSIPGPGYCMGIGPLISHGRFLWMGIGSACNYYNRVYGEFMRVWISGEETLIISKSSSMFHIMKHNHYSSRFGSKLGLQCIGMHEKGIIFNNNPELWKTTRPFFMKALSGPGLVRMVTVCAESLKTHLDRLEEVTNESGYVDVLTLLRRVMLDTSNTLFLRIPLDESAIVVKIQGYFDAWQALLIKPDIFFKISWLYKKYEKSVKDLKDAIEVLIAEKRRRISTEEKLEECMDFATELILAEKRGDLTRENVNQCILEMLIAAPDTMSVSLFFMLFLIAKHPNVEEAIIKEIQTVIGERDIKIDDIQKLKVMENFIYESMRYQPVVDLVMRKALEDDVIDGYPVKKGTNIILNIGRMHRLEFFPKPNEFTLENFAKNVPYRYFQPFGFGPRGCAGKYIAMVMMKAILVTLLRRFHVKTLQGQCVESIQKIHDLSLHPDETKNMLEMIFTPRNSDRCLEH
# [11] = qHTS assay for identifying genotoxic compounds that show differential cytotoxicity against isogenic chicken DT40 cell lines with known DNA damage response pathways - Rad54/Ku70 mutant cell line (AID 743015); also: nearly all actives have a fitted effect of over 60% in size; also: potency is read from the fitted curve at half-maximal effect
# [12] = biological target: Androgen receptor (Homo sapiens) (UniProt P10275); experiment: qHTS assay to identify small molecule antagonists of the androgen receptor (AR) signaling pathway (AID 743035; active = well fitted inhibition curve with a large enough effect in the signal ratio in the repeat runs, not every such curve was filed as active; the % refers to the signal ratio; also: potency is read from the fitted curve at half-maximal effect)
# Sequence of Androgen receptor (Homo sapiens) (P10275 whole entry, looked up): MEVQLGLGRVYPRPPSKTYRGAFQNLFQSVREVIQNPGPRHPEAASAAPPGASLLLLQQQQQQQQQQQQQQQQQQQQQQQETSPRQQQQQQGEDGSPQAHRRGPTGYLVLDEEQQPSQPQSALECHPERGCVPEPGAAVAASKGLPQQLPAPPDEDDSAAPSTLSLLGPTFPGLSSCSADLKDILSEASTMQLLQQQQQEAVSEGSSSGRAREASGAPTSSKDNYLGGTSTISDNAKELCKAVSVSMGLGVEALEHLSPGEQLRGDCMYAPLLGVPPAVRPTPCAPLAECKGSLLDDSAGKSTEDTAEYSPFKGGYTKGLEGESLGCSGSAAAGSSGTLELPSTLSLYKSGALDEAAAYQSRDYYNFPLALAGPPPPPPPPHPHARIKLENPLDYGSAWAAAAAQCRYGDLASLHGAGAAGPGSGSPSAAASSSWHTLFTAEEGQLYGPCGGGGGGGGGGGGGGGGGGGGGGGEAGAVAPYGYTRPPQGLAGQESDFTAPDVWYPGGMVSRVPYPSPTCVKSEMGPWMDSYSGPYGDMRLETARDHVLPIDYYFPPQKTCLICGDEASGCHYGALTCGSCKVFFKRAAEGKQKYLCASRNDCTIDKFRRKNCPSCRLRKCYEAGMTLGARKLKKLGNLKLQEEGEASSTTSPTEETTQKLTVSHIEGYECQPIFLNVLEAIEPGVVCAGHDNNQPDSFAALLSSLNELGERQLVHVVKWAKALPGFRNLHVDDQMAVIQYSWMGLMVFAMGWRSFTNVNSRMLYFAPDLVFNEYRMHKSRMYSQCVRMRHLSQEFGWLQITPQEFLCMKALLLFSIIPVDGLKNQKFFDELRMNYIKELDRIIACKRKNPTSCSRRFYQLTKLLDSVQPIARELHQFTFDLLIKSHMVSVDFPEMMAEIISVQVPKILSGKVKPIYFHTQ
# In short: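 Beta-lactamase FRET read (2 h RT incubation with LiveBLAzer B/G) following 16 h of compound plus R1881 treatment of AR-UAS-bla HEK293 cells, which had been pre-incubated 4 h at 37C.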
# [13] = biological target: Androgen receptor (Homo sapiens) (UniProt P10275); experiment: qHTS assay to identify small molecule agonists of the androgen receptor (AR) signaling pathway (AID 743036; active = well fitted activation curve with a large enough effect in the signal ratio in the repeat runs, with a control signal flat, not every such curve was filed as active; the % refers to the signal ratio)
# In short: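 AR-bla HEK293 cells, 2,000/well; 4 h preincubation 37C/5% CO2; compound (DMSO) 16 h at 37C; LiveBLAzer B/G FRET substrate 2 h RT; fluorescence intensity read-out.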
# [14] = biological target: Androgen receptor (Homo sapiens) (UniProt P10275); experiment: qHTS assay to identify small molecule agonists of the androgen receptor (AR) signaling pathway using the MDA cell line (AID 743040; also: nearly all actives have a fitted effect of over 20% in size)
# In short: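 Luminescence from ONE-Glo, read after 30 min at room temperature, reflects MMTV-driven luciferase in MDA-kb2 cells (AR- and GR-responsive). Treatment lasted 16 h at 37C, 0% CO2.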
# [15] = biological target: Androgen receptor (Homo sapiens) (UniProt P10275); experiment: qHTS assay to identify small molecule antagonists of the androgen receptor (AR) signaling pathway using the MDA cell line (AID 743042; also: nearly all actives have a fitted effect of over 55% in size)
# In short: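 MDA-kb2 cells (human breast carcinoma, stably carrying an MMTV-luciferase reporter responsive to AR and GR) were plated at 3,000 cells/well and preincubated 5 hr at 37C, then given compound plus R1881 agonist for 16 h. ONE-Glo luminescence was read.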
# [16] = biological target: Estrogen receptor (Homo sapiens) (UniProt P03372); experiment: qHTS assay to identify small molecule agonists of the estrogen receptor alpha (ER-alpha) signaling pathway (AID 743075; calls by dose curve;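 also: HEK293 GripTite cells with ER-alpha and UAS-driven beta-lactamase reporter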)
# Sequence of Estrogen receptor (Homo sapiens) (P03372 whole entry, looked up): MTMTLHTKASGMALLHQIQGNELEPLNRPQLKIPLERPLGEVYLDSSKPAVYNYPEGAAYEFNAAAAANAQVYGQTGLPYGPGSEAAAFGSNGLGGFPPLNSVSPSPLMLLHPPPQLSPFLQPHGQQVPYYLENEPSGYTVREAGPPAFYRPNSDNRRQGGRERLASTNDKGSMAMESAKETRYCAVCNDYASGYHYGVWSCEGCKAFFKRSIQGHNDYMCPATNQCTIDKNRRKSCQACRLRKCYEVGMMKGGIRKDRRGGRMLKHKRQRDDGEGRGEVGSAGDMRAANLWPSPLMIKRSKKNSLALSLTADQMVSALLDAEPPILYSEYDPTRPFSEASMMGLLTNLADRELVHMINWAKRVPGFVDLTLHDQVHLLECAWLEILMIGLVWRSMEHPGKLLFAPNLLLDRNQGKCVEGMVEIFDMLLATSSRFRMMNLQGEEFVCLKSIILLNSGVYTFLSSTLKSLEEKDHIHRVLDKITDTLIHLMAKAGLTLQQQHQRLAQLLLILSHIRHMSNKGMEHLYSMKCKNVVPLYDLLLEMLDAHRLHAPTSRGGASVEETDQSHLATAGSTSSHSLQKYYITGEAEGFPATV
# [17] = biological target: Estrogen receptor (Homo sapiens) (UniProt P03372); experiment: qHTS assay to identify small molecule agonists of the estrogen receptor alpha (ER-alpha) signaling pathway using the BG1 cell line (AID 743079); also: nearly all actives have a fitted effect of over 20% in size
# [18] = qHTS assay to identify small molecule antagonists of the estrogen receptor alpha (ER-alpha) signaling pathway using the BG1 cell line (AID 743080; calls by dose curve;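 also: BG1 cells stimulated with 17beta-estradiol alongside compound; series mostly up to about 70 µM; nearly all actives have a fitted effect of over 25% in size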)
# In short: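 After 5 days in phenol-red-free 10% charcoal-stripped FBS medium, BG1-Luc-4E2 cells were seeded, left 24 h at 37 C, co-treated with compounds and 17beta-estradiol for 21.5 h, then assayed for viability and luciferase.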
# [19] = biological target: Estrogen receptor (Homo sapiens) (UniProt P03372); experiment: qHTS assay to identify small molecule antagonists of the estrogen receptor alpha (ER-alpha) signaling pathway (AID 743069; active = well fitted curve in the direction sought with a large enough effect in the signal ratio in the repeat runs, not every such curve was filed as active; the % refers to the signal ratio; also: potency is read from the fitted curve at half-maximal effect)
# In short: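 Estradiol-stimulated ER-alpha-UAS-bla HEK293 cells, 18 hr compound exposure at 37C. LiveBLAzer B/G substrate, 2 hr RT, fluorescence read.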
smiles,measurement,setting,value
COc1cc(C=O)ccc1OC(=O)C(C)C,Potency,[1],inactive
same,Potency,[2],inactive
same,Potency,[3],inactive
same,outcome,[4],inactive
same,outcome,[5],inactive
same,Potency,[6],inactive
same,Potency,[7],inactive
same,Potency,[8],inactive
same,Potency,[9],inactive
same,outcome,[10],inactive
same,outcome,Aromatase (Homo sapiens),inactive
Nc1cc(C(=O)O)ccc1Cl,Potency,[1],inactive
same,Potency,[3],inactive
same,Potency,[11],inactive
same,outcome,[4],inactive
same,Potency,[12],inactive
same,outcome,[13],inactive
same,outcome,[14],inactive
same,outcome,[5],inactive
same,outcome,[15],inactive
same,Potency,[6],inactive
same,Potency,[7],inactive
same,Potency,[8],inactive
same,Potency,[9],inactive
same,Potency,[16],inactive
same,Potency,[17],inactive
same,outcome,[18],inactive
same,outcome,[10],inactive
same,outcome,Aromatase (Homo sapiens),inactive
CCC(=O)OCCC(C)CCC=C(C)C (centres undefined),Potency,[1],inactive
same,Potency,[2],inactive
same,outcome,[4],inactive
same,outcome,[5],inactive
same,Potency,[7],inactive
same,Potency,[8],inactive
same,Potency,[9],inactive
same,outcome,[10],inactive
same,outcome,Aromatase (Homo sapiens),inactive
NS(=O)(=O)c1cc2c(cc1Cl)NC(C(Cl)Cl)NS2(=O)=O (centres undefined),Potency,[1],inactive
same,Potency,[2],inactive
same,Potency,[11],inactive
same,outcome,[5],inactive
same,Potency,[6],inactive
same,Potency,[7],inactive
same,Potency,[8],inactive
same,Potency,[9],inactive
same,outcome,[10],inactive
same,outcome,Aromatase (Homo sapiens),inactive
CCCCC/C=C/CC(=O)OC,Potency,[1],inactive
same,Potency,[2],inactive
same,outcome,[4],inactive
same,outcome,[5],inactive
same,Potency,[7],inactive
same,Potency,[9],inactive
same,outcome,[10],inactive
same,outcome,Aromatase (Homo sapiens),inactive
C=CCCCCCCCCCCC,"viability change, negative = cytotoxic",[1],4.18% [at 7.04 µM]
same,"activity, negative = cytotoxicity",[3],4.5% [at 8.53 µM]
same,"activity change, negative = cytotoxicity",[11],-12.6% [at 8.55 µM]
same,"activity change, negative = cytotoxicity",[4],-0.32% [at 7.04 µM]
same,"activity change, negative = inhibition",[12],-3.92% [at 7.04 µM]
same,activation,[13],-0.154% [at 6.9 µM]
same,activity change,[14],4.86% [at 8.47 µM]
same,"viability change, negative = cytotoxic",[5],-1.53% [at 8.47 µM]
same,"activity change, negative = inhibition",[15],17.6% [at 8.47 µM]
same,"activity change, negative = cytotoxic",[6],-6.91% [at 8.44 µM]
same,"activity, negative = inhibition",[7],8.56% [at 8.44 µM]
same,activation,[8],-1.31% [at 8.08 µM]
same,"activity, negative = inhibition",[19],-5.51% [at 6.71 µM]
same,activation,[16],-3.33% [at 6.71 µM]
same,activation,[17],-5.04% [at 8.47 µM]
same,"activity change, negative = inhibition",[18],-1.81% [at 8.47 µM]
same,"activity change, negative = cytotoxicity",[10],2.93% [at 8.47 µM]
same,"activity, negative = inhibition",Aromatase (Homo sapiens),6.54% [at 8.47 µM]
COc1ccc(OC)c(NC(=O)CC(C)=O)c1,Potency,[1],inactive
same,Potency,[2],inactive
same,Potency,[11],inactive
same,outcome,[4],inactive
same,outcome,[5],inactive
same,Potency,[7],inactive
same,Potency,[8],inactive
same,Potency,[9],inactive
same,outcome,[10],inactive
CCCOC(=O)CCCCC(=O)OCCC,Potency,[1],inactive
same,Potency,[2],inactive
same,Potency,[11],inactive
same,outcome,[4],inactive
same,outcome,[5],inactive
same,Potency,[6],inactive
same,Potency,[7],inactive
same,Potency,[8],inactive
same,Potency,[19],inactive
same,Potency,[9],inactive
same,Potency,[16],inactive
same,Potency,[17],inactive
same,outcome,Aromatase (Homo sapiens),inactive
COc1ccc(NS(=O)(=O)c2ccc(N)cc2)nn1,Potency,[1],inactive
same,Potency,[2],inactive
same,Potency,[11],inactive
same,outcome,[4],inactive
same,outcome,[5],inactive
same,Potency,[6],inactive
same,Potency,[7],inactive
same,Potency,[8],inactive
same,Potency,[19],inactive
same,Potency,[9],inactive
same,Potency,[16],inactive
same,Potency,[17],inactive
same,outcome,[18],inactive
same,outcome,[10],inactive
same,outcome,Aromatase (Homo sapiens),inactive
Cc1nc(C)nc(N2C[C@@H](C)N(c3ccnc([C@@H](C)O)n3)[C@@H](C)C2)n1,Potency,[1],inactive
same,Potency,[2],inactive
same,outcome,[4],inactive
same,outcome,[5],inactive
same,Potency,[6],inactive
same,Potency,[7],inactive
same,Potency,[8],inactive
same,Potency,[19],inactive
same,Potency,[9],inactive
same,Potency,[16],inactive
same,Potency,[17],inactive
same,outcome,[18],inactive
same,outcome,[10],inactive
same,outcome,Aromatase (Homo sapiens),inactive
O=S1(=O)CCCC1,Potency,[1],inactive
same,Potency,[2],inactive
same,Potency,[11],inactive
same,outcome,[4],inactive
same,outcome,[5],inactive
same,Potency,[7],inactive
same,Potency,[8],inactive
same,Potency,[19],inactive
same,Potency,[9],inactive
same,Potency,[16],inactive
same,Potency,[17],inactive
same,outcome,[18],inactive
same,outcome,[10],inactive
same,outcome,Aromatase (Homo sapiens),inactive
COc1cc([N+](=O)[O-])ccc1N,Potency,[1],inactive
same,Potency,[2],inactive
same,Potency,[11],inactive
same,outcome,[4],inactive
same,outcome,[13],inactive
same,outcome,[14],inactive
same,outcome,[15],inactive
same,Potency,[7],inactive
same,Potency,[8],inactive
same,Potency,[19],6.92 µM [inhibitor] (active)
same,Potency,[9],inactive
same,Potency,[16],inactive
same,Potency,[17],inactive
same,outcome,Aromatase (Homo sapiens),inactive
FC(F)(F)/C(=N\OCC1OCCO1)c1ccc(Cl)cc1,Potency,[1],inactive
same,Potency,[2],inactive
same,Potency,[11],inactive
same,outcome,[4],inactive
same,Potency,[7],inactive
same,Potency,[8],inactive
same,Potency,[19],inactive
same,Potency,[9],inactive
same,Potency,[16],inactive
same,Potency,[17],inactive
same,outcome,[18],inactive
same,outcome,[10],inactive
same,outcome,Aromatase (Homo sapiens),inactive
Oc1ccccc1Cc1ccccc1O,Potency,[1],inactive
same,Potency,[2],inactive
same,Potency,[3],inactive
same,outcome,[4],inactive
same,outcome,[5],inactive
same,Potency,[6],inactive
same,Potency,[8],inactive
same,Potency,[17],inactive
same,outcome,[18],inactive
same,outcome,[10],inactive
same,outcome,Aromatase (Homo sapiens),inactive
CCN(CCO)c1cccc(C)c1,Potency,[1],inactive
same,Potency,[2],inactive
same,outcome,[4],inactive
same,outcome,[5],inactive
same,Potency,[6],inactive
same,Potency,[9],inactive
same,Potency,[16],inactive
same,Potency,[17],inactive
same,outcome,[18],inactive
same,outcome,[10],inactive
same,outcome,Aromatase (Homo sapiens),inactive
CCC(CO)CO,Potency,[1],inactive
same,Potency,[2],inactive
same,Potency,[11],inactive
same,outcome,[4],inactive
same,outcome,[5],inactive
same,Potency,[6],inactive
same,Potency,[7],inactive
same,Potency,[8],inactive
same,Potency,[9],inactive
same,Potency,[16],inactive
same,Potency,[17],inactive
same,outcome,[18],inactive
same,outcome,[10],inactive
same,outcome,Aromatase (Homo sapiens),inactive
CC(C)(C)NCCO,Potency,[1],inactive
same,Potency,[2],inactive
same,Potency,[11],inactive
same,outcome,[4],inactive
same,outcome,[5],inactive
same,Potency,[6],inactive
same,Potency,[7],inactive
same,Potency,[8],inactive
same,Potency,[19],inactive
same,Potency,[9],inactive
same,Potency,[16],inactive
same,Potency,[17],inactive
same,outcome,[18],inactive
same,outcome,[10],inactive
same,outcome,Aromatase (Homo sapiens),inactive
C=CCOc1cc(Cl)ccc1C(=O)NCCN(CC)CC,Potency,[1],inactive
same,Potency,[2],15 µM (active)
same,Potency,[3],29.8 µM (active)
same,outcome,[4],inactive
same,outcome,[5],inactive
same,Potency,[7],13.3 µM (active)
same,Potency,[8],inactive
same,Potency,[9],inactive
same,outcome,[10],inactive
same,outcome,Aromatase (Homo sapiens),inactive
O=C(CN1CCN(Cc2ccc3c(c2)OCO3)CC1)N1c2ccccc2Sc2ccccc21,Potency,[1],inactive
same,Potency,[2],13.3 µM (active)
same,Potency,[11],26.6 µM (active)
same,Potency,[12],26.8 µM (active)
same,outcome,[13],inactive
same,outcome,[14],inactive
same,outcome,[5],inactive
same,outcome,[15],inactive
same,Potency,[7],26.6 µM (active)
same,Potency,[9],inactive
same,outcome,[10],inactive
same,outcome,Aromatase (Homo sapiens),inactive
